MARV entry inh: inhibitors of Marburg virus binding or cell entry; Marburg virus pseudotyped entry inhibition, cell reporter; Potency, µM (titrated, usually from 37.8 µM), actives largely listed as inhibitors; actives 1.8% (n = 300,000); calls by dose curve; tested in HEK293 cells
HCMV antiviral: human cytomegalovirus inhibition. AID 1259415. actives 4.5% (n = 410,000). HFF cells, HCMV-luciferase reporter, 72 h; hits give low values. activity change, negative = inhibition, % at 57.5 µM; in the data active means activity change below about -60%; inconclusive means no clear call, values can overlap the other calls; inactive means above about -39%
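Screen run at 2 compound doses on HFFs infected with reporter HCMV, MOI 1 PFU/cell. Luciferase activity from cell lysates at 72 h post infection gave inhibition relative to buffer-only and Salinomycin wells.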
SARS PLpro yeast: inhibitors of SARS-CoV papain-like protease in yeast; S. cerevisiae expressing SARS-CoV PLpro, growth rescue; Potency, µM (series often up to 32.9 µM), hits mostly activators; actives 0.19% (n = 330,000); calls by dose curve; further: nearly all actives have a fitted effect of over 55% in size
FMDV antiviral: blocks foot and mouth disease virus; FMDV antiviral cell-based qHTS; Potency, µM (series often up to 57.9 µM), actives largely listed as inhibitors; actives 1.2% (n = 410,000); AID 1159524; calls by dose curve; tested in HEK293T cells; further: read-out not given here; nearly all actives have a fitted effect of over 45% in size
LASV entry inh: blocks Lassa virus binding to or entry into cells; Lassa virus pseudotype entry inhibition, cell reporter; Potency, µM (top dose mostly 37.9 µM), usual class: inhibitors; actives 1.2% (n = 300,000); calls by dose curve; tested in HEK293 cells; further: nearly all actives have a fitted effect of over 50% in size
HCV inh: inhibitors of hepatitis C virus infection; Huh7.5.1 HCVcc-Cre infection, luciferase reporter, 44 h; Potency, µM (highest dose often 41.8 µM), actives largely listed as inhibitors; actives 3.4% (n = 340,000); active means well fitted inhibition curve with a large enough effect; inconclusive means small, poorly fitted or top-dose-only effect, or another doubt; inactive means no such curve, though single readings can be large or run the other way
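1,000 cells/well; 4 h culture; + compound; + HCVcc-Cre (~0.5 moi); 44 h; luciferase substrate, RT 15 min; read 15 sec.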
Numbers stand for hits; 0 = inactive; ? = inconclusive; - = not tested or not shown; [ ] = dose if it differs, or a comment. Compounds with a hit are over-represented: about 8% of the library has one in this group of screens.

SMILES | MARV entry inh | HCMV antiviral | SARS PLpro yeast | FMDV antiviral | LASV entry inh | HCV inh
CCOC(=O)c1ccc(NC(=S)N(CCCN2CCN(C)CC2)Cc2cccs2)cc1 | ? | 0 | 0 | 0 | - | ?
Cc1ccc(NC(=O)Cn2c(=O)n(-c3ccccc3)c(=O)c3ccc(C(=O)NCc4ccc5c(c4)OCO5)cc32)c(C)c1 | 0 | 0 | - | 0 | 0 | -
CCCCOc1ccc(C(=O)Nc2cc(-c3cn4cccnc4n3)ccc2OC)cc1 | - | 0 | - | 0 | 0 | -
COc1ccc2c(c1)C13CCCC[C@@H]1C(C2)N(C)CC3 (some centres undefined) | - | 0 | 0 | 0 | - | ?
CS(=O)(=O)N1CCC(n2c(C(F)(F)F)nc3cccnc32)CC1 | - | 0 | - | 0 | 0 | -
NCCCC[C@H]1CN=C(N)N1CCCCC1CCCCC1 | - | -82.2 | - | 0 | - | 0
CCN(C(=O)C1=COCCO1)c1nc2c(C)cccc2s1 | ? | 0 | 0 | 0 | ? | 0[8.37 µM]
O=C(C1CCC(Cn2c(=O)c3sccc3n(Cc3ccc(F)cc3)c2=O)CC1)N1CCOCC1 (centres undefined) | - | 0 | - | 0 | 0 | -
Cc1c([C@@H]2Nc3ccccc3NC3=C2C(=O)CC(C)(C)C3)cnn1C | 0 | - | - | - | - | -
O=C(c1ccc(Cl)cc1)C1CCCN(Cc2cccn2-c2ccccn2)C1 (centres undefined) | 3.98µM | 0 | 0 | 0 | ? | 0
CC(C)Cn1c(O)c(/C=C2\C=NN=C2c2ccccc2)sc1=S | ? | 0 | 0 | 0 | 13µM | ?
S=C(NCc1ccncc1)Nc1cccc(Cl)c1 | ? | 0 | 0 | 0 | 0 | 0
CCCCN(C)C(=O)c1oc2ccc(S(=O)(=O)N3CCCCCC3)cc2c1C | 0 | ? | 0 | 35µM | 0 | -
COc1ccccc1CNc1nc(NCc2ccccc2SC)c2sccc2n1 | - | -77.4 | - | ? | - | -
CN(C)c1oc(-c2ccccc2Cl)nc1C#N | 0 | 0 | 0 | 0 | 0 | 25.1µM
CCN1CCN(C(=O)c2cnn3c(C(F)F)cc(-c4ccc(C)cc4)nc23)CC1 | ? | 0 | 0 | 0 | 0 | 0
Cc1ccc2c(C)nc(Nc3nc(CSc4nnc(C)s4)cc(=O)[nH]3)nc2c1 | 0 | -99 | 0 | 0 | 0 | ?
Cc1cccc(Nc2nc(-c3ccncc3)cs2)c1 | - | 0 | 0 | 0 | - | ?
CCCCNC(=S)Nc1ccc2nc(N3CCN(CC)CC3)cc(C)c2c1 | ? | 0 | 0 | 0 | 0 | 12.6µM
COC(=O)CSC1=C(C#N)C(=O)NC(c2ccccc2)S1 (centres undefined) | 0 | 0 | 0 | 7.9µM | 0 | 0
COc1ccc(NC(=O)c2ccccc2)cc1 | - | 0 | 0 | 0 | - | 0.562µM
O=C(CCCc1nc(-c2ccc(Cl)cc2)no1)NC1CCCC1 | ? | -83.7 | 0 | ? | ? | ?
O=C(O)c1ccc(S(=O)(=O)N[C@H](Cc2ccc([N+](=O)[O-])cc2)C(=O)O)cc1 | - | - | 2.2µM | - | - | -
O=C(N/N=C/c1ccc([N+](=O)[O-])s1)c1cccc(Br)c1 | ? | -69 | 0 | ? | 0 | ?
CCCCCCCCCCCCC(C(=O)O)C(C)C(=O)O (centres undefined) | - | - | - | 0 | - | -
SMILES | MARV entry inh | HCMV antiviral | SARS PLpro yeast | FMDV antiviral | LASV entry inh | HCV inh
CC1CN(c2ncnc3c2c(-c2ccccc2)cn3-c2ccc(F)cc2)CC(C)O1 (centres undefined) | ? | 0 | 0 | ? | ? | 10µM
CC(=O)OC1CC[C@]2(C)C(CC(OC(C)=O)[C@]3(C)C2CC[C@@]2(C)C(c4ccoc4)OC(=O)C4O[C@]432)C1(C)C (some centres undefined) | - | - | - | 0 | - | -
COc1ccccc1NC(=O)C1=C(C)Nc2c(C(=O)Nc3ccc(C)cc3)cnn2C1c1cccc(OC)c1OC (centres undefined) | - | 0 | - | 0 | 0 | -
CCN(Cc1ccccc1)C(=O)Cn1c(=O)n(-c2cccc(C)c2)c(=O)c2c1c1cc(OC)ccc1n2C | 0 | 0 | - | ? | ? | -
CCOC(=O)C1CCN(c2ncnc3c2c(-c2ccccc2)cn3-c2ccc(Cl)cc2)CC1 | - | 0 | - | 0 | 0 | -
COc1ccc(C2CC(=O)N(CC(=O)Nc3ccc(C(C)=O)cc3)c3ccccc3S2)cc1OC (centres undefined) | ? | 0 | - | ? | - | -
Cc1cc(C(=O)OCC(=O)Nc2cc(S(=O)(=O)N(C)C)ccc2C)c2ccccc2n1 | 0 | 0 | 0 | 16µM | 0 | 0
O=C(CN1CCN(S(=O)(=O)c2ccc(F)cc2)CC1)Nc1ccc(Cl)c(C(F)(F)F)c1 | ? | 0 | 0 | 28µM | 11µM | ?
COc1cccc(C2C(C(=O)Nc3ccccc3)=C(C)Nc3nnnn32)c1OC (centres undefined) | - | -100 | - | 0 | 0 | -
COc1cc(NC(=O)c2sc3nc4n(c(=O)c3c2C)CCCCC4)cc(OC)c1OC | - | 0 | - | 0 | 0 | -
O=[N+]([O-])/C=C/c1cn(Cc2ccccc2)c2ccccc12 | ? | -104 | 0 | 0 | 0 | 0
Cc1ccc(N2CCN(C(=O)C3CCN(c4ncnc5c4nc4n5CCCCC4)CC3)CC2)c(C)c1 | - | -61.5 | - | ? | ? | -
C=C(C)CNC(=S)N/N=C1\CCCCc2ccccc21 | 0 | -61 | 0 | 0 | ? | 0
COc1ccc(C(NC(=O)c2c(F)c(F)c(F)c(F)c2F)c2ccccc2)cc1 (centres undefined) | ? | 0 | 0 | ? | 22.4µM | ?
Cc1cc(NC(=O)c2cccc(Oc3ccccc3)c2)n[nH]1 | - | -71 | 0 | 0 | - | 0
CC1CCN(CCCn2c(SCC(=O)Nc3ccccc3Cl)nc3ccccc3c2=O)CC1 | ? | 0 | 0 | 0 | 6.3µM | 11µM
Cc1ccccc1Cn1cnc2c(NS(C)(=O)=O)c(C)c(C)cc21 | 0 | 0 | 0 | ? | 0 | ?
COc1ccc(CNC(=O)Cc2c(C)c3ccc(O)cc3oc2=O)cc1 | 0 | 0 | - | 0 | 0 | -
COc1ccc(CNC(=O)c2sccc2-c2ccccc2)cc1OC | - | -71 | 0 | ? | - | 0
Cc1nn2c(COc3ccc(NC(=O)c4ccccc4Cl)cc3)nnc2c2ccccc12 | 7.08µM | 0 | 0 | 0 | ? | ?
O=c1c(N2CCCCC2)csc2ccc(F)cc12 | - | 0 | - | 0 | 0 | -
COc1ccc(CNC(=O)c2ccc(Cn3c(=O)c4cccn4c4cccnc43)cc2)cc1OC | - | 0 | - | 0 | 0 | -
COc1ccc(OC)c(NC(=O)Cn2cnc3sc(C)c(S(=O)(=O)N4CCN(c5ccccc5OC)CC4)c3c2=O)c1 | 0 | 0 | - | 0 | 0 | -
O=C1C=CC(=O)c2c(O)c(Cl)c(Cl)c(O)c21 | - | - | - | 0 | - | -
Cc1ccc(S(=O)(=O)C[C@@H]2OC[C@H](Cc3ccccc3)N2S(=O)(=O)c2ccc(C)cc2)cc1 | - | -61 | - | 0 | - | -
CCOC(=O)c1ccc2nc(NC(C)=O)sc2c1 | ? | 0 | 0 | 0 | ? | 0
Cc1ccc(C)c(N2CCN(S(=O)(=O)c3ccc4c(c3)CC(C)N4C(=O)C3CC3)CC2)c1 (centres undefined) | ? | ? | 0 | 0 | ? | ?

Assay outcomes deposited in PubChem BioAssay by National Center for Advancing Translational Sciences (NCATS).
